In assay [1] the target is Progesterone receptor (Homo sapiens) (UniProt P06401). Description: qHTS assay to identify small molecule agonists of the progesterone receptor (PR) signaling pathway (AID 1346784; calls by dose curve; further: nearly all actives have a fitted effect of over 30% in size). In outline:
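PR-UAS-bla HEK 293T cells (beta-lactamase reporter under UAS) in 2% charcoal-stripped FBS, dosed with 23 nL compound after 6 hr, incubated 16hr at 37C. LiveBLAzer B/G FRET substrate added, fluorescence read after 2 hours.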
On the technique in general: Quantitative high-throughput screening tests each substance at several concentrations.

The target is the same in assay [2]. As to the kind of experiment: qHTS assay to identify small molecule antagonists of the progesterone receptor (PR) signaling pathway (AID 1346795; active means well fitted inhibition curve with a large enough effect in the signal ratio in the repeat runs, not every such curve was filed as active; the % refers to the signal ratio; further: potency means the concentration at half of the fitted maximal effect). In outline:
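PR-UAS-bla HEK293T cells with beta-lactamase reporter under UAS control, in 2% charcoal-stripped FBS, treated with compounds plus 1 nM promegestone (R5020, final) for 16 hr at 37C. Read-out: FRET beta-lactamase substrate fluorescence after 2 hr at room temperature.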

Assay [3] is described as follows: qHTS assay to identify small molecule antagonists of the progesterone receptor (PR) signaling pathway - cell viability counter screen (AID 1346798). Further: nearly all actives have a fitted effect of over 50% in size. Further: potency means the concentration at half of the fitted maximal effect. On activity change, negative = cytotoxicity: series mostly up to about 92 µM. In outline: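 PR-UAS-bla HEK293T cells, 3,000/well in 2% charcoal-stripped FBS medium, dosed with compounds plus R5020 agonist and incubated 16 h at 37C. Viability then measured in the same wells by CellTiter-Glo luminescence after 30 min at RT.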

The nature of assay [4]: qHTS assay to identify small molecule antagonists of the TGF-beta/Smad signaling pathway - cell viability counter screen (AID 1346824). Further: nearly all actives have a fitted effect of over 50% in size. Further: potency means the concentration at half of the fitted maximal effect. Summed up: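 SBE-bla HEK 293T cells, incubated overnight, then compound plus 0.25 ng/mL TGF-beta1 (stock added) for 5 hr at 37 C. Viability was read in the same wells by CellTiter-Glo luminescence after 30 min at room temperature.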
The nature of assay [5]: qHTS assay to identify small molecule agonists of the TGF-beta/Smad signaling pathway (AID 1346859; active means well fitted activation curve with a large enough effect in the signal ratio in the repeat runs, not every such curve was filed as active; the % refers to the signal ratio; further: series mostly up to about 77 µM). Summed up:
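SBE-bla HEK293T cells plated overnight, then compound exposure for 5 h at 37 C. Beta-lactamase reporter read with LiveBLAzer B/G FRET substrate after 2 h at room temperature, fluorescence at 405 nm excitation, 460/530 nm emission.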

Assay [6] addresses Thyrotropin-releasing hormone receptor (Homo sapiens) (UniProt P34981). Description: qHTS assay to identify small molecule antagonists of the thyrotropin-releasing hormone receptor (TRHR) signaling pathway (AID 1346877; active means well fitted inhibition curve with a large enough effect in the repeat runs, not every such curve was filed as active; further: potency means the concentration at half of the fitted maximal effect; on activity, negative = inhibition: series mostly up to about 51 µM). Summed up: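 Screening used HEK293 cells engineered with TRHR, with a brief 5 min room-temperature compound exposure preceding addition of TRH to 1 nM. The read-out was kinetic calcium-dye fluorescence, concentration-response from 15 doses in triplicate.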

Assay [7] shares this target. As to the kind of experiment: qHTS assay to identify small molecule agonists of the thyrotropin-releasing hormone receptor (TRHR) signaling pathway (AID 1346891; calls by dose curve; further: potency means the concentration at half of the fitted maximal effect; on activation: series mostly up to about 58 µM). In outline:
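HEK293 cells expressing TRHR plated 18 h at 37 C/5% CO2, calcium dye-loaded 2 h at 37 C, then compound added (agonist mode); kinetic calcium fluorescence read 3 min at 1 s intervals; 15 concentrations in triplicate.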

Assay [8] is described as follows: Human pregnane X receptor (PXR) small molecule agonists, qHTS cell viability counter screen (AID 1346977). Further: nearly all actives have a fitted effect of over 50% in size. Further: potency means the concentration at half of the fitted maximal effect. Summed up: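 PXR-Luc HepG2 cells (2,000/well, 5% charcoal-stripped FBS) preincubated 5 hr, then exposed to compounds 24 hr at 37 C. Viability read in the same wells by CellTiter-Fluor fluorescence, reagent added at 23 hr, 1 hr incubation.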
Assay [9] can be described thus: Caspase-3/7 induction in HepG2 cells by small molecules, qHTS assay (AID 1346978). Further: nearly all actives have a fitted effect of over 15% in size. Summed up: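 Wild-type HepG2 cells, 2,000/well, settled 5 hr at 37 C and 5% CO2, then compound-treated for 17 hr; caspase-3/7 activity read by luminescent Caspase-Glo 3/7 after 30 min at room temperature.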
Assay [10] in a line: Caspase-3/7 induction in CHO-K1 cells by small molecules, qHTS cell viability counter screen (AID 1346979). Further: nearly all actives have a fitted effect of over 35% in size. Further: potency means the concentration at half of the fitted maximal effect. Summed up:
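Wild-type CHO-K1 cells (1,500/well) treated with compound after 5 h plating; after 16 h at 37C, viability read as CellTiter-Fluor fluorescence following 1 h reagent incubation, in the same wells as the caspase read.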

Assay [11] in a line: Caspase-3/7 induction in HepG2 cells by small molecules, qHTS cell viability counter screen (AID 1346981). Further: nearly all actives have a fitted effect of over 30% in size. Further: potency means the concentration at half of the fitted maximal effect. On activity change, negative = cytotoxicity: series mostly up to about 92 µM. Summed up: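 Multiplexed with the caspase-3/7 assay: HepG2 cells, 16 hr compound treatment, CellTiter-Fluor viability detection by fluorescence.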
Assay [12] addresses Cytochrome P450 2D6 (Homo sapiens) (UniProt P10635). As to the kind of experiment: Cytochrome P450 Family 2 Subfamily D Member 6 (CYP2D6) small molecule antagonists: luciferase reporter qHTS assay (AID 1671196). Further: nearly all actives have a fitted effect of over 50% in size. Further: potency means the concentration at half of the fitted maximal effect. On activity change, negative = inhibition: series mostly up to about 120 µM. Summed up:
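Luminescence (RLU), read 20 min after detection reagent, indicated CYP2D6 conversion of proluciferin to luciferin during a 1 h NADPH-dependent reaction at room temperature.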

Assay [13] has as its target Cytochrome P450 2C19 (Homo sapiens) (UniProt P33261). As to the kind of experiment: Cytochrome P450 Family 2 Subfamily C Member 19 (CYP2C19) small molecule antagonists: luciferase reporter qHTS assay (AID 1671197). Further: nearly all actives have a fitted effect of over 65% in size. Further: potency means the concentration at half of the fitted maximal effect. On activity change, negative = inhibition: series mostly up to about 120 µM. In outline:
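Enzyme-substrate mix with proluciferin substrate (P450-Glo CYP2C19 system) preincubated with compounds 10 min at room temperature; NADPH regeneration solution added, 37C for 1 h; detection reagent stops reaction, luminescence read after 20 min. Ketoconazole positive control.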
On the technique in general: In a reporter assay the amount or activity of a reporter protein is the signal.

Assay [14] has as its target Nuclear receptor subfamily 1 group I member 2 (Homo sapiens) (UniProt O75469). As to the kind of experiment: Human pregnane X receptor (PXR) small molecule agonists, qHTS assay (AID 1346982). Further: nearly all actives have a fitted effect of over 35% in size. Further: potency means the concentration at half of the fitted maximal effect. In outline:
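We seeded PXR-Luc HepG2 cells in assay medium containing 5% charcoal-stripped FBS, added compounds 5 hr later, incubated 24 hr, and read luminescence with ONE-Glo reagent.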

For assay [15], the target named is Nuclear receptor subfamily 1 group I member 2 (Rattus norvegicus) (UniProt Q9R1A7). Description: Rat pregnane X receptor (rPXR) activation by small molecules, qHTS assay (AID 1346983). Further: nearly all actives have a fitted effect of over 20% in size. To be noted: rPXR luciferase reporter cells, One-Glo luminescence, 24 h; max activation: stronger effect = higher value. Summed up:
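Cell-based rPXR activation assay: rPXR cells, 2,000 per well, rested 5hr at 37 C, then exposed to compounds in DMSO for 24 hr at 37 C. Luciferase activity read by One-Glo luminescence after 30 min at room temperature.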

Assay [16] concerns the target Nuclear receptor subfamily 1 group I member 2 (Homo sapiens) (UniProt O75469). As to the kind of experiment: CYP3A4 induction through human pregnane X receptor (PXR) by small molecules, qHTS assay (AID 1346984). Further: nearly all actives have a fitted effect of over 40% in size. Summed up: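 qHTS, concentration-response format: HepG2 DPX-2 line, PXR/CYP3A4-luc. Exposure 24 h, 37C. Substrate Luciferin-IPA 3uM final, 3 h. Detection One-Glo, 30 min RT.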

Assay [17] can be described thus: qHTS assay to identify small molecule agonists of the progesterone receptor (PR) signaling pathway - cell viability counter screen (AID 1346799; calls by dose curve; further: nearly all actives have a fitted effect of over 45% in size; further: potency means the concentration at half of the fitted maximal effect). In outline:
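Counter screen in the PR-UAS-bla HEK293T wells (2% charcoal-stripped FBS, 16 h compound exposure at 37 C) after the bla read. CellTiter-Glo added, 30 min at room temperature, luminescence read as cell viability.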

Assay [18] in a line: Caspase-3/7 induction in CHO-K1 cells by small molecules, qHTS assay (AID 1346980). Further: nearly all actives have a fitted effect of over 15% in size. In outline:
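Wild-type CHO-K1 cells exposed to compounds for 17hr at 37 C, 5% CO2. Caspase-3/7 activity then measured by Caspase-Glo 3/7 luminescence after 30min at room temperature.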

A short description of assay [19]: qHTS assay to identify small molecule agonists of the TGF-beta/Smad signaling pathway - cell viability counter screen (AID 1346829). Further: top concentration of the series differs between compounds; nearly all actives have a fitted effect of over 45% in size. Summed up:
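CellTiter-Glo luminescence readout; SBE-bla HEK 293T cells, overnight plating, compound 5 hr at 37 C/5% CO2, then bla substrate 2 hr RT, then CellTiter-Glo 30 min RT.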

The target in assay [20] is Nuclear receptor subfamily 1 group I member 2 (Homo sapiens) (UniProt O75469). As to the kind of experiment: Human pregnane X receptor (PXR) activation by small molecules, qHTS assay (AID 1346985). Further: nearly all actives have a fitted effect of over 40% in size. Summed up: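 DPX-2 cells (HepG2 co-transfected with a PXR response element and a CYP3A4-promoter luciferase construct) were seeded at 2,000 per well, rested 5 hr at 37C, then exposed to DMSO-dissolved compounds for 24 hr. Activation was read as luciferase luminescence.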
Chain of Nuclear receptor subfamily 1 group I member 2 (Homo sapiens) (O75469 whole entry, looked up): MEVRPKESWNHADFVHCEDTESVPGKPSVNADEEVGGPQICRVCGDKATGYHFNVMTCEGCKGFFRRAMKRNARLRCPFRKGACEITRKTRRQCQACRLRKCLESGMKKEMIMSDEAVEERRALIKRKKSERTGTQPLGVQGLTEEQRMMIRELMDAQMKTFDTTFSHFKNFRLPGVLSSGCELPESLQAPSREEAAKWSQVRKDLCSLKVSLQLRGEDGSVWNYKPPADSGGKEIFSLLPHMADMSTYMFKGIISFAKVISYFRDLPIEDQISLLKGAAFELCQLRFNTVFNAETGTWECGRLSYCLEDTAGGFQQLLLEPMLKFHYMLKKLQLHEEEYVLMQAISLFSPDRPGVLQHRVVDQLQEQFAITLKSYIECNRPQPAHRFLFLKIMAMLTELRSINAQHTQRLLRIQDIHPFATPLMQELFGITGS

Consider eight compounds from PubChem BioAssay (Tox21).

“And” between values parts separate entries of the source, which are not always exact repeats. Identical values can stand only once. Records with an inconclusive call do not appear. Some structures have more than one record in an assay (separate samples or runs), and their calls can disagree. The source made the active and inactive calls. Unless noted, the call rests on the fitted dose curve; in most records, active means well fitted curve in the direction sought with a large enough effect in the repeat runs; inconclusive means weak or mixed curves; inactive means no such curve, though single readings can be large; an effect the other way counts as inactive or inconclusive.
On the % scale 0 is the no-effect control and ±100 the full control effect.

Chain of Nuclear receptor subfamily 1 group I member 2 (Rattus norvegicus) (Q9R1A7 whole entry, looked up): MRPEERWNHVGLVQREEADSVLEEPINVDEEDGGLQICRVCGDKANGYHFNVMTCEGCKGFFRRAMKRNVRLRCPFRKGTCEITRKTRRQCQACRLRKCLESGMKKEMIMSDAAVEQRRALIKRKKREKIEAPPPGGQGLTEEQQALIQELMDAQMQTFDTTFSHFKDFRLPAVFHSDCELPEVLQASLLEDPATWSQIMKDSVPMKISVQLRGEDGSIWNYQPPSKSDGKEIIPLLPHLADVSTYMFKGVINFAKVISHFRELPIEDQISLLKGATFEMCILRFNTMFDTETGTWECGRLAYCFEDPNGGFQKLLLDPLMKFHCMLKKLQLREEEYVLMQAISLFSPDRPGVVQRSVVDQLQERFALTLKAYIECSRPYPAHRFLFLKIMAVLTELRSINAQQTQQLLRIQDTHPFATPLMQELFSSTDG
Chain of Cytochrome P450 2C19 (Homo sapiens) (P33261 whole entry, looked up): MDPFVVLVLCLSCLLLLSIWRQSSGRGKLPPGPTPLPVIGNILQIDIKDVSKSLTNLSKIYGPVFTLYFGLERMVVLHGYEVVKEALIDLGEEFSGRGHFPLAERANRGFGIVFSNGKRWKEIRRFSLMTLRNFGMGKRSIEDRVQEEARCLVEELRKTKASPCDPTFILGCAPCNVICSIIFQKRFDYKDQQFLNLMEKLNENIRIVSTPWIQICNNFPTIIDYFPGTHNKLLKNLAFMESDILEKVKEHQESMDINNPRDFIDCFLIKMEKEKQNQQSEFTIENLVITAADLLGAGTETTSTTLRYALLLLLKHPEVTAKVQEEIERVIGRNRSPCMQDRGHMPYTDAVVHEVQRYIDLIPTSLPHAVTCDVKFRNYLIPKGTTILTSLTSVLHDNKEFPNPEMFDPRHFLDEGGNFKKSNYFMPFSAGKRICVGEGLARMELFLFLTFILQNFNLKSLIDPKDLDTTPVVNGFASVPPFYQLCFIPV
Chain of Progesterone receptor (Homo sapiens) (P06401 whole entry, looked up): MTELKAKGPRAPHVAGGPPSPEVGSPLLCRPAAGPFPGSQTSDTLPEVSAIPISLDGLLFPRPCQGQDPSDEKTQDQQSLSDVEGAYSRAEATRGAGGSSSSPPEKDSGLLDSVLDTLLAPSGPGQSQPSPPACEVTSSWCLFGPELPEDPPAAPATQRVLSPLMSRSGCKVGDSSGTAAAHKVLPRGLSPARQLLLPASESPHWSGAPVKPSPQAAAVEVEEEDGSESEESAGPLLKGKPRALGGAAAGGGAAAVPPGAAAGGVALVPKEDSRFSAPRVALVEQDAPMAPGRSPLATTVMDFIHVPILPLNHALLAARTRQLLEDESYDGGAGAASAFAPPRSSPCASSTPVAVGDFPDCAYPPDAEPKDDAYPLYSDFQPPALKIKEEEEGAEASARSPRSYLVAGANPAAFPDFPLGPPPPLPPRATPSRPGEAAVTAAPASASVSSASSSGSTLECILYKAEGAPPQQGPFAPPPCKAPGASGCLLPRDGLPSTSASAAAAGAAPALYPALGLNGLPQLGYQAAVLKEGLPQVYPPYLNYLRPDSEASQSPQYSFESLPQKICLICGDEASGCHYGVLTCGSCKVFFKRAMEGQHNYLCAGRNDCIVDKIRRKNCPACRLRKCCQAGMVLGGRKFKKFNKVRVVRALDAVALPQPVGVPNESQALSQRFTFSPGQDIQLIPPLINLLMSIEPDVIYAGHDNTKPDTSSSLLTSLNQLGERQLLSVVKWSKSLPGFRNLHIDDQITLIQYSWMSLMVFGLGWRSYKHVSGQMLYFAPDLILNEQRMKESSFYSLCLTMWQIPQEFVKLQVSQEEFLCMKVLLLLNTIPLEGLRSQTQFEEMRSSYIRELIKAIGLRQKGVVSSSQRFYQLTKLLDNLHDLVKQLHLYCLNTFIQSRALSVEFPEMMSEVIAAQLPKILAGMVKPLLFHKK
Chain of Thyrotropin-releasing hormone receptor (Homo sapiens) (P34981 whole entry, looked up): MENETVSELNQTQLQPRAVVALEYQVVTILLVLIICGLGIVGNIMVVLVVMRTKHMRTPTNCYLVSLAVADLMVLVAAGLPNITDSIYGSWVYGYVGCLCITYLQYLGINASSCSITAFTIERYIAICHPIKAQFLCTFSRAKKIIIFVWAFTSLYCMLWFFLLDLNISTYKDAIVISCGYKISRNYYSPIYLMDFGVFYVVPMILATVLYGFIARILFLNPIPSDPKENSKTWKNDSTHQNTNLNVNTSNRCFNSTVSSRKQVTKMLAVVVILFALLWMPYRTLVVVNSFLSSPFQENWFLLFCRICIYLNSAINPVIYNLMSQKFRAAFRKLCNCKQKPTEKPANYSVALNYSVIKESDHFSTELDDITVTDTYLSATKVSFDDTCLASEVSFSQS
Chain of Cytochrome P450 2D6 (Homo sapiens) (P10635 whole entry, looked up): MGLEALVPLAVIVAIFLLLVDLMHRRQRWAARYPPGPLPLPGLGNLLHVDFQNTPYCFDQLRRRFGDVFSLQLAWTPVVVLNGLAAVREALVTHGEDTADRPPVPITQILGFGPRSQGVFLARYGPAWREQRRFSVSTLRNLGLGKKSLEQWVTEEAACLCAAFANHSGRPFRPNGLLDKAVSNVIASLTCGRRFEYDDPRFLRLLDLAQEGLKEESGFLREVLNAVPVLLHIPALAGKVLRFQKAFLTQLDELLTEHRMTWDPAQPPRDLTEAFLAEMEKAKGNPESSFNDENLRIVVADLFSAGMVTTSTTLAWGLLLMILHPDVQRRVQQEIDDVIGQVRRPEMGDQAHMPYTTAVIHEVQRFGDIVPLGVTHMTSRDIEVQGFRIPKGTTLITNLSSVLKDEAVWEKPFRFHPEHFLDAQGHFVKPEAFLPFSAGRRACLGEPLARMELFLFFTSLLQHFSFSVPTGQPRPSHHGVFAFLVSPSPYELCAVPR

As to `COc1ccc(C(Cl)=C(c2ccc(OC)cc2)c2ccc(OC)cc2)cc1`, the Potency result in assay [1], in assay [3], in assay [4], in assay [6], in assay [7] and in assay [8] was “inactive” each time. The Potency result in assay [9], in [10], in assay [11] and in assay [12] was “inactive” throughout. Further, the Potency is 6.82 µM (active) and 5.45 µM (active) and 4.22 µM (active) in assay [2]; 7.93 µM (active) and 12.6 µM (active) and 4.36 µM (active) in assay [13]. For the same compound, in assay [5], the call was inactive.

`C=C1CC[C@H](O)C/C1=C\C=C1/CCC[C@]2(C)[C@@H]([C@H](C)CCCC(C)C)CC[C@@H]12`: the Potency result in assay [4], in assay [6], in [7], in assay [8], in assay [11] and in assay [16] was “inactive” each time. In [12], the Potency entry was “inactive”. In addition, the compound was classed as inactive in assay [5]. The Potency in assay [10] is 48.1 µM (active); in assay [14], 17100 nM (active); in assay [13], 35.3 µM (active). Also, in assay [15], the max activation was 1.13% (inactive).

Take `O=C(Nc1ncc([N+](=O)[O-])s1)c1cccs1`: the Potency result in assay [1], in assay [3], in [17], in assay [6], in [7] and in [9] was “inactive” each time. Besides, the Potency entry in [16] is “inactive”. The Potency is 10.7 µM (active) in assay [4]; 23.7 µM (active) in [8]; 26.6 µM (active) in assay [10]; 29.8 µM (active) in assay [11]; 531 nM (active) in [14]; 12.3 µM (active) in assay [12]. Further, the Potency in assay [13] is 8.71 µM (active). Moreover, the result in assay [5] was inactive.

As for `Nc1ccc2c(c1)CN1C(=O)c3ccccc3C1=N2`, in assay [1], the activation is -0.634% [at 19 µM] (inactive). Moreover, the activity change, negative = inhibition in assay [2] is -14.5% [at 18.9 µM] (inactive). The figures for the activity change, negative = cytotoxicity in [3] and in [17] were -15.2% [at 18.9 µM] (inactive) and -25.1% [at 19 µM] (inactive), respectively. For the same compound, the activity, negative = inhibition in assay [6] is -0.792% [at 10.5 µM] (inactive). The Potency in [7] is 8.27 µM (active); in [14], 73 nM (active); in assay [12], 6.01 µM (active); in assay [13], 3.01 µM (active). Moreover, in assay [9], the caspase activation is -14.3% [at 19 µM] (inactive). The caspase-3/7 activation in assay [18] is -7.02% [at 19 µM] (inactive).

Regarding `CCCCCCCCCCCC[N+](C)(C)Cc1ccccc1`, the Potency in assay [3] is 29.7 µM (active) and 33.5 µM (active); in [17] it was 8.47 µM (active) and 8.36 µM (active) and 10.6 µM (active); in assay [4] it was 48 µM (active) and 33.6 µM (active) and 23.9 µM (active); in assay [8] it was 52.8 µM (active); in [10] it was 42.4 µM (active) and 33.3 µM (active) and 26.6 µM (active); in [11], 67.3 µM (active) and 74.5 µM (active) and inactive. For the same compound, the Potency was 984 nM (active) and 866 nM (active) and 219 nM (active) in [12]; 78.1 µM (active) and 34.5 µM (active) and 17.4 µM (active) in assay [13]. Moreover, the compound was called inactive in assay [5]. For the same compound, the Potency entry in assay [6], in [7], in [18] and in [14] was “inactive” each time.

On to `C1=CC2C3C=CC(C3)C2C1` (stereo not given), for which the Potency result in [1], in assay [3], in assay [4], in assay [8], in assay [9] and in assay [10] was “inactive” in each case. The Potency entry in assay [11] and in assay [13] was “inactive” each time. For the same compound, in assay [5], the call was inactive. For the same compound, the Potency in assay [7] is 34.1 µM (active); in assay [12], 6.99 µM (active).

Regarding `CC/C(=C(\c1ccccc1)c1ccc(OCCN(C)C)cc1)c1ccccc1`, in assay [1], the Potency entry is “inactive”. Further, the result in [5] was inactive. The Potency in assay [6] was 12.1 µM (active) and inactive; in assay [7], 15.6 µM (active) and inactive; in [8] it was 25.1 µM (active) [middle of 5 runs]; in assay [10] it was 54.4 µM (active) [middle of 4 runs]; in [11], 61.1 µM (active) [middle of 4 runs]. In assay [15], the max activation was -0.827% (inactive).

Take `CCCCCCc1ccc(O)cc1O`: the Potency entry in assay [1], in [4], in assay [19], in [6], in assay [7] and in [8] was “inactive” each time. Moreover, the Potency entry in assay [18], in assay [11] and in assay [16] was “inactive” in each case. Also, the Potency is 27.4 µM (active) and 27.3 µM (active) and 23.7 µM (active) in assay [2]; 61.3 µM (active) and 61.1 µM (active) and 1.19 µM (active) in assay [10]; 68.8 µM (active) and inactive in assay [14]; 31.8 µM (active) and 31.7 µM (active) and 15.5 µM (active) in assay [12]; 5.04 µM (active) and 5.64 µM (active) and 3.89 µM (active) in [13]. The call in assay [5] and in assay [20] was inactive. Moreover, the max activation in assay [15] was -2.3% (inactive).
